From PubChem BioAssay (NCI) come the findings set out here.

Compounds without any hit were thinned out: in the full panel of roughly 83,000, 20% have a hit.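 Plates (96-well) were seeded with cells, treated with compound at one concentration, and incubated for 48 hours before percent growth was determined.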 A number with no mark means an inactive call. Active and inactive are the calls of the source. The calls were made as follows: active = growth percent below 10; inactive = the rest.

Some test systems named below: RPMI-8226 leukemia; OVCAR-8 ovarian; OVCAR-5 ovarian; OVCAR-4 ovarian; SK-OV-3 ovarian; IGROV1 ovarian; OVCAR-3 ovarian; HS 578T breast; NCI/ADR-RES ovarian; T-47D breast.
Common to all, as to test: NCI-60 one-dose screen, 48 h (100 = growth as untreated, 0 = no growth, -100 = all killed)
Common to all, as to conditions: 10 µM

`Cn1c([N+](=O)[O-])cnc1/C=C1\Oc2ccc(Cl)cc2C1=O`: the growth in the assay with RPMI-8226 leukemia was 0.916% (active); in the assay with OVCAR-8 ovarian, -17.3% (active); in the assay on OVCAR-5 ovarian, -20.4% (active); in the assay with OVCAR-4 ovarian it was -4.09% (active); in the assay with SK-OV-3 ovarian it was -10.2% (active); in the assay with IGROV1 ovarian it was -19.3% (active). For the same molecule, the growth in the assay with OVCAR-3 ovarian was -26.8% (active); in the assay with HS 578T breast it was -24.1% (active); with NCI/ADR-RES ovarian, 2.61% (active); with T-47D breast, 78.1%.

Take `CCCCCCCC(C)NCCO` (stereo not given): the growth in the assay with RPMI-8226 leukemia was 107%; in the assay on OVCAR-8 ovarian it was 98.7%; in the assay on OVCAR-5 ovarian, 111%; in the assay with OVCAR-4 ovarian, 118%; in the assay on SK-OV-3 ovarian, 93.6%; with IGROV1 ovarian, 103%. Moreover, the growth in the assay on OVCAR-3 ovarian was 101%; in the assay with HS 578T breast it was 99.4%; in the assay with NCI/ADR-RES ovarian it was 111%; in the assay with T-47D breast it was 100%.

On to `CCOC(=O)c1ccc(NC(=O)Nc2ncc(Cl)cc2Cl)cc1`, for which the growth was 94.5% in the assay with RPMI-8226 leukemia; 97.7% with OVCAR-8 ovarian; 101% in the assay on OVCAR-5 ovarian; 104% with OVCAR-4 ovarian; 100% in the assay on SK-OV-3 ovarian; 115% in the assay with IGROV1 ovarian. The growth in the assay on OVCAR-3 ovarian was 150%; in the assay on HS 578T breast it was 132%; in the assay with NCI/ADR-RES ovarian it was 101%; in the assay on T-47D breast it was 73.4%.

As to `O=C1Nc2ccccc2C1=NC1CCCCC1`, the growth in the assay with RPMI-8226 leukemia is 103%; in the assay with OVCAR-8 ovarian, 98.1%; with OVCAR-5 ovarian, 106%; in the assay on OVCAR-4 ovarian, 96.3%; with SK-OV-3 ovarian, 95.4%; with IGROV1 ovarian, 88.5%. For the same molecule, the growth was 103% in the assay on OVCAR-3 ovarian, 116% in the assay on HS 578T breast, 103% in the assay with NCI/ADR-RES ovarian and 83.1% in the assay with T-47D breast.

`COc1cc2c(cc1OC)N(CCO)C1=C(C(=O)OC1)C2c1ccc(Cl)c(Cl)c1` (stereo not given): the growth was 92.1% in the assay with RPMI-8226 leukemia; 103% in the assay on OVCAR-8 ovarian; 111% in the assay with OVCAR-5 ovarian; 104% in the assay with OVCAR-4 ovarian; 106% with SK-OV-3 ovarian; 110% in the assay with IGROV1 ovarian. In addition, the growth with OVCAR-3 ovarian was 112%; with HS 578T breast, 103%; in the assay on NCI/ADR-RES ovarian, 104%; in the assay with T-47D breast, 88.3%.

On to `Fc1ccc2nc(-c3nc(-c4ccccc4)n4ccccc34)[nH]c2c1`, for which the growth in the assay on RPMI-8226 leukemia was -25.9% (active); with OVCAR-8 ovarian it was -58.7% (active); in the assay with OVCAR-5 ovarian, 55.9%; with OVCAR-4 ovarian, -71.2% (active); in the assay with SK-OV-3 ovarian it was -43.2% (active); in the assay with IGROV1 ovarian it was 1.27% (active). For the same molecule, the growth in the assay with OVCAR-3 ovarian is 0.252% (active); with HS 578T breast it was -5.1% (active); in the assay with NCI/ADR-RES ovarian, -13.1% (active); in the assay with T-47D breast, -0.867% (active).

For the molecule `CC(=O)C1CCC2C3CC(F)C4=CC(=O)CCC4(C)C3C(O)CC12C` (stereo not given), the growth with RPMI-8226 leukemia is 83.4%; in the assay with OVCAR-8 ovarian, 94.2%; in the assay on OVCAR-5 ovarian, 105%; with OVCAR-4 ovarian, 98.6%; in the assay on SK-OV-3 ovarian, 83.9%; in the assay on IGROV1 ovarian it was 97.2%. Also, the growth in the assay on OVCAR-3 ovarian is 114%; with HS 578T breast, 122%; with NCI/ADR-RES ovarian, 94.9%; in the assay with T-47D breast, 119%.

As to `CCN1CCC2(CC1)OC(c1ccccc1)C(c1ccccc1)O2` (stereo not given), the growth in the assay on RPMI-8226 leukemia was 101%; in the assay with OVCAR-8 ovarian, 106%; in the assay with OVCAR-5 ovarian, 95.4%; in the assay on OVCAR-4 ovarian, 110%; in the assay on SK-OV-3 ovarian it was 121%; in the assay on IGROV1 ovarian it was 144%. The growth in the assay on OVCAR-3 ovarian is 114%; in the assay with HS 578T breast, 115%; in the assay on NCI/ADR-RES ovarian, 107%; in the assay on T-47D breast, 103%.

As to `Nc1c(C(=O)Nc2cccc3ccccc23)sc2nc3c(cc12)C(=O)CCC3`, the growth in the assay on RPMI-8226 leukemia is 15.7%; in the assay on OVCAR-8 ovarian it was 21%; in the assay on OVCAR-5 ovarian, 40.3%; in the assay with OVCAR-4 ovarian, 47.7%; with SK-OV-3 ovarian, 5.64% (active); with IGROV1 ovarian, 23.7%. For the same molecule, the growth in the assay with OVCAR-3 ovarian was -26.7% (active); in the assay with HS 578T breast it was 14.2%; in the assay on NCI/ADR-RES ovarian, 2.15% (active); in the assay on T-47D breast it was 47.5%.

Take `COc1cc(C2CC(c3ccc(Nc4ccnc5cc(Cl)ccc45)cc3)=NN2c2ccc(Cl)cc2)cc(OC)c1OC` (stereo not given): the growth in the assay with RPMI-8226 leukemia is 44.7%; in the assay on OVCAR-8 ovarian, 53.8%; in the assay with OVCAR-5 ovarian, 80.6%; with OVCAR-4 ovarian, 69.7%; with SK-OV-3 ovarian it was 79.2%; in the assay on IGROV1 ovarian, 57.5%. For the same molecule, the growth with OVCAR-3 ovarian is 38%; in the assay with HS 578T breast it was 61.6%; in the assay with NCI/ADR-RES ovarian it was 29.6%; in the assay on T-47D breast, 41.3%.

For the molecule `COc1ccc(NC(=O)Cc2nc3nc4sc(C)c(C)c4c(=O)n3[nH]2)cc1`, the growth in the assay with RPMI-8226 leukemia was 90.5%; in the assay on OVCAR-8 ovarian, 101%; in the assay on OVCAR-5 ovarian, 108%; in the assay with OVCAR-4 ovarian it was 113%; in the assay with SK-OV-3 ovarian, 104%; in the assay on IGROV1 ovarian, 101%. The growth with OVCAR-3 ovarian is 115%; with HS 578T breast it was 107%; with NCI/ADR-RES ovarian, 103%; in the assay on T-47D breast it was 96.2%.

`COc1ccc(C(=O)/C=C/c2cc(-c3cc(OC)c(OC)c(OC)c3)n[nH]2)cc1`: the growth is -38.8% (active) in the assay with RPMI-8226 leukemia; 16.1% in the assay with OVCAR-8 ovarian; 47.8% in the assay with OVCAR-5 ovarian; 45.6% in the assay on OVCAR-4 ovarian; 25.7% in the assay on SK-OV-3 ovarian; 43.2% in the assay with IGROV1 ovarian. For the same molecule, the growth was 11.1% in the assay on OVCAR-3 ovarian, 71.3% in the assay with HS 578T breast, 25.9% in the assay with NCI/ADR-RES ovarian and 13.6% in the assay on T-47D breast.

Turning to `COc1ccc(Oc2nc(NC3CCCC3)nc(Sc3ccc(OC)cc3)n2)cc1`, the growth in the assay on RPMI-8226 leukemia was 63.7%; in the assay with OVCAR-8 ovarian, 65.4%; with OVCAR-5 ovarian, 91.1%; in the assay on OVCAR-4 ovarian, 74.3%; in the assay on SK-OV-3 ovarian, 82.8%; in the assay on IGROV1 ovarian it was 64.9%. The growth was 77.1% in the assay with OVCAR-3 ovarian, 83.8% in the assay on HS 578T breast, 66.2% in the assay with NCI/ADR-RES ovarian and 55.9% with T-47D breast.
